# This is one part of a sample in which hits are shown more often than they occur.
# KDM5B inhibitor: KDM5B demethylase inhibition; Q9UGL1; KDM5B demethylase, FDH-coupled NADH fluorescence (FDH is formaldehyde dehydrogenase); Potency, µM (highest dose often 57.7 µM), most hits filed as inhibitors; actives 2.6% (n = 220,000); AID 1347165; active = well fitted inhibition curve with a large enough effect; note: 0% is about no effect; nearly all actives have a fitted effect of over 70% in size
# Target sequence (Q9UGL1 whole entry, looked up): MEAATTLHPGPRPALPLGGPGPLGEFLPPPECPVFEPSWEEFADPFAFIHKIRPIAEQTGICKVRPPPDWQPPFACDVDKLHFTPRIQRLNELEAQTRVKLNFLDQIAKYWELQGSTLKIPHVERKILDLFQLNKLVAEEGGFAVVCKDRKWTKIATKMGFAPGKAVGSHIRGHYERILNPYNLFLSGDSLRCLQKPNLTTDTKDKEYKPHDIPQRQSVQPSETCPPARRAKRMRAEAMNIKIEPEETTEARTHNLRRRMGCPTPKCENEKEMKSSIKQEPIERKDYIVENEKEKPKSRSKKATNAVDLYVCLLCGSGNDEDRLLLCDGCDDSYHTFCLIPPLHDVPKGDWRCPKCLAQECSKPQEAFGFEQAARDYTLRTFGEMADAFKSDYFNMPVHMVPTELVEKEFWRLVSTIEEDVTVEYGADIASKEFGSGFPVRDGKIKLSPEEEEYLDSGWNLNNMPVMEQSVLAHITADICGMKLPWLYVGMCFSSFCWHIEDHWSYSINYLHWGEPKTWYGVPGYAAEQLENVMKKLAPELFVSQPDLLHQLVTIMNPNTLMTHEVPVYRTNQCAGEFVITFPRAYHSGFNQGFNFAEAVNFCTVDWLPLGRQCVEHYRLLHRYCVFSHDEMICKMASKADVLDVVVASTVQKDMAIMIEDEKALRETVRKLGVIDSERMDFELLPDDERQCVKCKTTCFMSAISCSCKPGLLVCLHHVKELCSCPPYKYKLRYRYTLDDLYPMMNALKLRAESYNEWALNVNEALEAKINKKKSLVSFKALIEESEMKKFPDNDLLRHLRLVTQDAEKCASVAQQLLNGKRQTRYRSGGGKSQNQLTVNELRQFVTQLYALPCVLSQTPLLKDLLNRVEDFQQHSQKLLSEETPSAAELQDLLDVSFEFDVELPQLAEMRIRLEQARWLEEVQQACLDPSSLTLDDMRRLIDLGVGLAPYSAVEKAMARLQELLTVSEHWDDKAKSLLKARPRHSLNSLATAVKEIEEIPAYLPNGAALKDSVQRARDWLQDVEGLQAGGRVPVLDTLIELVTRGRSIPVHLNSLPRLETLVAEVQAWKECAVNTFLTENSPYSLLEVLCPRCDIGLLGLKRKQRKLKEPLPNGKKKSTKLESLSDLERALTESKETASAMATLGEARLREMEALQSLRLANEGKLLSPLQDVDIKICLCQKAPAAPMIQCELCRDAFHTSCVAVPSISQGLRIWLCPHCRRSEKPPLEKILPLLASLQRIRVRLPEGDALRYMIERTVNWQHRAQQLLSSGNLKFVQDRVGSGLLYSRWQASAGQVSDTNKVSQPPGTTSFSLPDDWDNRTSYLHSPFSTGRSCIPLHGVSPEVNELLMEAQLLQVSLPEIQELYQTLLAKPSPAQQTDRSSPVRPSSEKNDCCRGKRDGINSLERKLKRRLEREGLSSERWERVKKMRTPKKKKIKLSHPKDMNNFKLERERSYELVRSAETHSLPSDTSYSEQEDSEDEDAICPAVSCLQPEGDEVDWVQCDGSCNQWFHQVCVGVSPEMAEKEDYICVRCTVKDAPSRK
#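 KDM5BΔAP (200 nM final) in 50 mM HEPES pH 7.5, 0.01% Tween-20 was preincubated 10 min at RT with compound over a concentration range. Substrate mix (H3K4me3 12.5 µM, α-KG 25 µM, Fe²⁺, ascorbate, NAD⁺, FDH) was added, and NADH fluorescence change over 30 min gave dose-response curves.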
# An asterisk follows results filed as active; i = inactive; + = active, no number; [ ] = another dose, or the depositor's remark. Potency is the fitted concentration of half-maximal effect.
SMILES,KDM5B inhibitor
Cc1ccc(NS(=O)(=O)c2cc(-c3cnc(C)o3)ccc2C)c(C)c1,i
COc1cccc(Nc2ncc(-c3cccc(N(C)C)c3)c3c2OCC3)c1,22µM*
COc1ccc2cc(C(=O)N3CCC(Cc4ccc(C(=O)NC5CC5)cc4)CC3)[nH]c2c1,35µM*
Cc1ccc(-c2nc(CC(=O)NC3CCN(Cc4ccccc4)CC3)cs2)cc1,i
O=C(O)/C=C/C(=O)Nc1ccc(Cl)c(C(F)(F)F)c1,i
COc1ccc(-c2cc(C(=O)NCC(c3ccc(C)o3)N3CCN(C)CC3)no2)cc1 (stereo not given),i
O=C(c1ccc(Cl)cc1Cl)N1CCC(c2nc3ccccc3o2)CC1,i
Cc1ccc(-c2nn(CC(=O)N3CCCC3)c(=O)c3ccccc23)cc1,i
Cc1nc2ccc(C(=O)N3CCOCC3)cc2nc1C,i
COc1cc(C2C3CCCCC3(O)CCN2Cc2ccccc2Cl)ccc1O (stereo not given),i
O=C(Nc1cccnc1)c1nc2c(o1)CCN(Cc1cccc(O)c1)CC2,i
CCOCC(=O)N1CCC(N2CC(OCC3CC3)C23CCCCC3)CC1 (stereo not given),i
O=C(Cc1ccc(CO)cc1)N1CCOC(C(F)(F)F)C1 (stereo not given),i
Cc1cc(NC(=O)C(C)Oc2cccc(Cl)c2)n(C)n1 (stereo not given),i
CCc1ccc(N2CC(c3noc(-c4ccc(OC)nc4OC)n3)CC2=O)cc1 (stereo not given),35µM*
CC(C)c1noc(-c2cccn3c(CNC(=O)C(C)c4ccccc4)nnc23)n1 (stereo not given),14µM*
Fc1cccc(-n2cc(CN3CC[C@H]4CC[C@@H](C3)N4)cn2)c1,i
COCc1cn2c(=O)n(C)cc(-c3ccnc(OC)c3)c2n1,32µM*
O=C([C@@H]1C[C@H](F)CN1S(=O)(=O)Cc1ccccc1F)N1CCc2ccccc2C1,i
O=C1NC2(CCN(Cc3ccsc3)C2)Oc2ccccc21 (stereo not given),i
CCN(Cc1ccccc1)C(=O)CCC[C@@H]1[C@H]2CCCN3CCC[C@@H](CN1Cc1cccnc1)[C@@H]23,i
Cc1ccc(C(=O)/C=C/C=C/c2cccs2)cc1,i
COc1ccc(-c2csc(NC3CC3)n2)cc1OC,i
N#C/C(=C\c1ccco1)C(=O)NC1CCCC1,i
COc1ccc(-c2cc(C(=O)N3CCC(C(N)=O)CC3)c3ccccc3n2)cc1OC,i
SMILES,KDM5B inhibitor
CC(=O)Oc1ccccc1C(=O)Nc1ccc2c(c1)CN(Cc1ccc(Cl)cc1)C(=O)C(C)O2 (stereo not given),35µM*
CC(C)(C)C1CCc2c(sc3c2C(c2ccc(O)cc2)CC(=O)N3)C1 (stereo not given),i
CC(C)Oc1cccc2c1c(NC(=O)CN1CCCC1=O)nn2-c1cccc(F)c1,i
Cn1nccc1CN1CCC2(CC1)CC(=O)c1ccccc1O2,28µM*
c1cc(-c2noc([C@@H]3CCCN3C3CCC3)n2)cc(N2CCOCC2)n1,35µM*
CC1=C[C@@H](CN2CCOCC2)[C@H](C(C)C)C[C@H]1Cc1nnc(-c2ccc(N(C)C)cc2)o1,35µM*
CN1CCN(C(=O)CN2CCN(C(C(=O)O)c3cn(CC(=O)O)c4cc(Cl)ccc34)CC2)CC1 (stereo not given),i
CCCCNC(=O)CCn1nc(-c2ccc(Cl)cc2)c2ccccc2c1=O,i[11.5 µM]
COc1cccc2cc(C(=O)NC3CCC(C)CC3)c(=O)oc12 (stereo not given),i
CS(=O)(=O)N[C@H]1C[C@H]2C(=O)Nc3ccc(-c4ccc5c(c4)OCO5)cc3C(=O)N2C1,i
Cc1ccc(C)c(C(O)Cn2ccn3nc(-c4cccs4)cc3c2=O)c1 (stereo not given),20µM*
COc1cccc(NC(=O)CN(C)C(=O)c2cccc(S(=O)(=O)N3CCc4ccccc43)c2)c1,i
CCCCn1cnc2c1c(=O)n(CC(=O)Nc1cccc(Cl)c1)c(=O)n2CC(C)C,i
Cc1ncccc1Oc1ncnc(N2CCC3(CC(=O)NC3=O)C2)c1C (stereo not given),i
CC1(C(=O)N2CCOCC2)CN(Cc2ccccc2)Cc2ccc(Nc3ccccc3)nc21 (stereo not given),28µM*
C[S+](=O)([O-])c1cccc(NC(=O)Cc2c[nH]c3ncc(-c4ccccc4)cc23)c1,32µM*
O=C(NC1CCCCCC1)C1CC(=O)N(c2n[nH]c3cccc(F)c23)C1 (stereo not given),32µM*
O=C1CC2(CCN(CC3CCCCC3)CC2)Oc2cc(Cl)ccc21,i
COC(=O)C1=C(C)N=C2SC=C(CC(=O)N(C)Cc3ccco3)N2C1c1cccc(Cl)c1 (stereo not given),i
Cc1nc(-c2ccccc2)ncc1C(=O)O,i
CCN1CCN(C(C)CNC(=O)NCc2nc(C)cs2)CC1 (stereo not given),i
COc1nc2ccccc2nc1N1CCC(C(=O)Nc2ccc(C)c(Cl)c2)CC1,i
COc1ccc(C2=NOC3(CCCN(CC4CCCCC4)C3)C2)cc1 (stereo not given),i
CC(c1cccs1)N(C)S(=O)(=O)c1cc(C(=O)O)cs1 (stereo not given),i
CCc1noc(-c2cn(C3CCN(C(=O)c4ccccc4)CC3)nn2)n1,i
SMILES,KDM5B inhibitor
COc1ccc(CC(=O)Nc2nonc2-c2ccc(OC(C)C)cc2)cc1,i
CCOc1ccccc1NC(=O)Nc1ccc2nc(NC(C)=O)sc2c1,i
N#C/C(=C\c1ccco1)C(=O)NC1CCCCC1,i
O=C(NCCNC(=O)c1cc2ccccc2[nH]1)c1ccccn1,i
CC(CNC(=O)c1cc2ccccc2oc1=O)(c1ccccc1)c1ccccc1,i
O=[S+]1([O-])NCC2(CCN(Cc3ccc(F)cc3)CC2)Nc2ccccc21,i
O=C(CCSc1ccccc1F)Nc1cccc(-n2cnnn2)c1,i
CCc1ccccc1-n1nc(-c2c(C)nc3scc(CC(=O)NCc4ccco4)n3c2=O)cc1C,28µM*
COc1ccc(Cl)cc1C(C(=O)O)N1CCCN(c2ncccn2)CC1 (stereo not given),28µM*
Cc1cc(-c2cc(C(=O)NCc3c(C)cc(C)[nH]c3=O)c3c(c2)ncn3C)ccn1,i
O=C(Nc1nn(-c2cccc(F)c2)c2cccc(N3CCOC3=O)c12)C1CCC1,28µM*
Clc1ccc(-c2nnc([C@H]3CCN(Cc4ccco4)C3)o2)cc1,i
O=C(NCc1ccc(-n2cccn2)cc1)c1ccc(Cl)cc1F,i
COCCOC1CCN(C(=O)NCc2ccccc2)CC1,i

# Screening results (PubChem BioAssay)
